Measurements reported in PubChem BioAssay (NCATS).
Inconclusive results are not listed. Unmarked numbers belong to inactive results. Calls of active or inactive are those of the source. The call rests on the fitted dose curve; in most records, active means well fitted inhibition curve with a large enough effect; inconclusive means small, poorly fitted or top-dose-only effect; inactive means no such curve, though single readings can be large or run the other way.

target: Tumor susceptibility gene 101 protein (Homo sapiens) (UniProt Q99816); assay: qHTS Assay for Iinhibitors of HIV-1 Budding by Blocking the Interaction of PTAP/TSG101: Hit Validation (AID 651600); settings: PTAP peptide/TSG101 UEV interaction, biochemical assay; series mostly up to 57.5 µM; activity change, negative = inhibition: at the top concentration; further: nearly all actives have a fitted effect of over 70% in size
Sequence (Q99816 whole entry, looked up, the tested form may be a part): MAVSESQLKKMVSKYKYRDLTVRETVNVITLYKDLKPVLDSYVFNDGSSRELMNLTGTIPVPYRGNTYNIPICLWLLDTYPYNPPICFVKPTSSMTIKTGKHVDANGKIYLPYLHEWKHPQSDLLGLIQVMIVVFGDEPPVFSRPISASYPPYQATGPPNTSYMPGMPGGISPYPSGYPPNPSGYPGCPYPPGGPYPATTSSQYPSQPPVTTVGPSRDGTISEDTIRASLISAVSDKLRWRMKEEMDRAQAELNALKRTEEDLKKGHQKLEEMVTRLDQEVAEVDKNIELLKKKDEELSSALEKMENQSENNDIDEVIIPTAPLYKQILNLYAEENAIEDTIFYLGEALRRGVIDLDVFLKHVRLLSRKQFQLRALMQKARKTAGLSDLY
Method in brief: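 Tsg101 binding domain 10 uM + FITC-PTAP peptide 50 nM (final), 10 mM HEPES pH 7.5/0.15 M NaCl/0.01% Tween 20/3 mM EDTA/0.1 mM TCEP; 20 min RT; FP read, FITC filters.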
On the % scale 0 is the no-effect control and ±100 the full control effect; potency means the concentration at half of the fitted maximal effect.

Row | Structure (SMILES) | activity change, negative = inhibition | Potency
1 | CN1CC=C2C(C#N)=C(N)C(C#N)(C#N)[C@H](c3ccoc3)[C@H]2C1 | -29.3% | –
2 | OC(CN1CCN(c2ccccn2)CC1)Cn1c2ccccc2c2ccccc21 (stereo not given) | -4.52% | –
3 | O=[N+]([O-])c1cc(Cl)cc(/C=N/n2cnnc2)c1O | -1.41% | –
4 | O=S(=O)(Nc1nc2n(n1)C(c1ccccc1)C=C(c1ccc(Cl)cc1)N2)c1ccccc1 (stereo not given) | -16.2% | –
5 | CSc1nc(-c2cccs2)c(C#N)c(=O)[nH]1 | -23.6% | –
6 | CCc1cccc(CC)c1NC(=O)CSc1nnc(C2CC2)n1C | -0.886% | –
7 | COc1ccc(-c2cc(C(=O)N3CC(C)CC(C)C3)c3ccccc3n2)cc1OC (stereo not given) | 14.9% | –
8 | CC(OC(=O)c1c2c(nc3ccccc13)/C(=C\c1ccc3c(c1)OCO3)CCC2)C(=O)Nc1ccc(S(N)(=O)=O)cc1 (stereo not given) | – | 4.11 µM (active)
9 | Nc1cccc(N2C(=O)c3cccc4c(N)ccc(c34)C2=O)c1 | – | 4.11 µM (active)
10 | CC1=CC(=C(C#N)c2nc3ccccc3s2)C=C(C)N1c1ccc(F)cc1F | – | 13 µM (active)
11 | CC(C)(C)OC(=O)NC(Cc1ccccc1)C(=O)N1CCC(C(=O)NCC(=O)Nc2ccc(F)cc2)CC1 (stereo not given) | 0.595% | –
12 | Brc1ccc(-c2nc3ccccn3c2Nc2ccc3c(c2)OCCO3)o1 | -1.55% | –
13 | CCN(CC)c1ccc(/C=C(/C#N)c2nc3ccc(C)cc3[nH]2)c(OC(C)C)c1 | -2.77% | –
14 | O=c1[nH]c2c(s1)C=Nc1ccccc1N2 | – | 9.19 µM (active)
15 | CCCCNc1c2c3c(cccc3n(C)c1=O)C(=O)c1ccccc1-2 | – | 5.8 µM (active)
16 | O=C(NCc1cccc(C(F)(F)F)c1)c1cccc2c1C(=O)c1ccc(N3CCC(Cc4ccccc4)CC3)cc1S2(=O)=O | – | 14.6 µM (active)
17 | S=C(NCc1ccccc1)Nc1cccc(Cl)c1 | -1.4% | –
18 | N#Cc1c(SCC(=O)Nc2nc3ccc(Br)cc3s2)sc2c(O)cc(=O)[nH]c12 | -21.8% | –
19 | CCN(c1ccc(N=Cc2c(O)n(Cc3ccc(OC)cc3)c(=O)c3ccccc23)cc1)C(C)C | – | 25.9 µM (active)
20 | COc1ccc(/C=C2/N=C(c3cccs3)OC2=O)cc1OC(C)C | -21.7% | –

Row | Structure (SMILES) | activity change, negative = inhibition | Potency
21 | S=C(Nc1ccc(N2CCOCC2)cc1)Nc1ccc2nc(-c3ccco3)c(-c3ccco3)nc2c1 | – | 32.6 µM (active)
22 | C=CCOc1ccc(C2OC34CCCCC3C(C#N)(C#N)C2(C#N)C(=N)O4)cc1 (stereo not given) | – | 25.9 µM (active)
23 | CCCCOC(=O)c1ccc(NC(=O)/C(C#N)=C/c2ccc(-c3ccccc3)o2)cc1 | -23.2% | –
24 | CCCCC(=O)NC1=NC(=O)C(C)(C)S1 | 0.827% | –
25 | Cc1nc2nc(-c3cccs3)cn2nc1C | -19% | –
26 | O=C(NCc1ccccc1Br)c1cccc2c1C(=O)c1ccc(N3CCC(Cc4ccccc4)CC3)cc1S2(=O)=O | 11% | –
27 | CC(C)c1nnc(N2C(=O)C(O)=C(C(=O)c3cccs3)C2c2ccccc2)s1 (stereo not given) | – | 8.19 µM (active)
28 | Cc1cc(=O)c2c([nH]1)c(C)cc1[nH]c(C)c(C)c12 | 13.6% | –
29 | Cc1ccccc1-c1ccc(/C=C2/SC(N3CCOCC3)=NC2=O)o1 | 6.42% | –
30 | C/C(=N/NC(=O)c1ccncc1)c1cc2ccc(O)cc2oc1=O | – | 14.6 µM (active)
31 | CCN(CC)c1ccc2cc(NC(=O)CCC(=O)O)c(=O)oc2c1 | – | 18.3 µM (active)
32 | COc1ccc(CNS(=O)(=O)c2cc3c(cc2Cl)N(C(C)=O)CCO3)cc1 | -1.31% | –
33 | COc1cc(C2C=C(c3cccs3)Nc3ncnn32)cc(OC)c1OC (stereo not given) | -9.22% | –
34 | COc1ccc2oc3ccccc3c(=O)c2c1 | -2.86% | –
35 | CN1CC=C2C(C#N)=C(N)C(C#N)(C#N)C(Cc3ccccc3)C2C1 (stereo not given) | -12.7% | –
36 | Cc1ccc(Nc2ccc([N+](=O)[O-])ccc2=O)cc1 | -10.1% | –
37 | CCOC(=O)C1CCCN(c2nc3ccccc3nc2C(C#N)C(=O)NCc2ccccc2)C1 (stereo not given) | -23.5% | –
38 | Brc1ccc(C2=CC(c3ccco3)n3ncnc3N2)cc1 (stereo not given) | -0.541% | –
39 | N#CC(C(=O)NC1CC1)c1nc2ccccc2nc1N1CCCC1 (stereo not given) | 12.8% | –
40 | C/C(N)=C(/C#N)C(=O)CSc1ncnc2ccccc12 | 7.4% | –
